Assay results reported in PubChem BioAssay AID1159580 (chemical genetic matrix, 2015).
Out of some 5,500 compounds screened, about 2,000 (36%) were called active. About 18% were inconclusive and are not listed. Rule as the data show it: active = normalized growth mostly below about 0.91 (no sharp cut-off); inconclusive = no clear call, values can overlap the other calls; inactive = mostly above about 0.92. Some of the results follow.

Assay: chemical genetic growth profiling, strain panel (AID 1159580);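 also: tested at 20 µM; growth read once vehicle control cultures reached saturation at 30 °C; 1 = growth at the plate median or of vehicle wells; lower values mean less growth of the strain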
Conditions: growth OD

Measured: normalized growth

CSc1nc(NC(C)C)nc(NC(C)C)n1
inactive: S. cerevisiae deletion strains, locus YJR075W, strain HOC1, hits give low values 1.02 | S. cerevisiae deletion strains, locus YKL009W, strain mrt4, hits give low values 1.03 | S. cerevisiae deletion strains, locus YKL068W, hits give low values 1 | S. cerevisiae deletion strains, locus YKL085W, strain MDH1 (second series), hits give low values 1.01 | S. cerevisiae deletion strains, locus YKL085W, strain MDH1, hits give low values 1.01 | S. cerevisiae deletion strains, locus YKL160W, strain elf1, hits give low values 0.979 | S. cerevisiae deletion strains, locus YKL190W, strain CNB1, hits give low values 1.02 | S. cerevisiae deletion strains, locus YKR001C, strain vps1, hits give low values 1.03 | S. cerevisiae deletion strains, locus YKR026C, strain gcn3, hits give low values 0.973 | S. cerevisiae deletion strains, locus YKR091W, strain srl3, hits give low values 0.973 | S. cerevisiae deletion strains, locus YLL001W, strain dnm1, hits give low values 0.979 | S. cerevisiae deletion strains, locus YLL026W, hits give low values 0.975 | S. cerevisiae deletion strains, locus YLL041C, strain sdh2, hits give low values 0.983 | S. cerevisiae deletion strains, locus YLR027C, strain aat2, hits give low values 0.967 | S. cerevisiae deletion strains, locus YLR039C, strain RIC1, hits give low values 0.987 | S. cerevisiae deletion strains, locus YLR058C, strain SHM2, hits give low values 1.01 | S. cerevisiae deletion strains, locus YLR102C, strain apc9, hits give low values 1 | S. cerevisiae deletion strains, locus YLR113W, strain HOG1, hits give low values 0.993 | S. cerevisiae deletion strains, locus YLR221C, strain rsa3, hits give low values 0.971 | S. cerevisiae deletion strains, locus YLR258W, strain gsy2, hits give low values 0.964 | S. cerevisiae deletion strains, locus YLR262C, strain YPT6, hits give low values 1.03 | S. cerevisiae deletion strains, locus YLR268W, strain sec22, hits give low values 1.01 | S. cerevisiae deletion strains, locus YLR320W, strain mms22, hits give low values 0.961 | S. cerevisiae deletion strains, locus YLR330W, strain CHS5, hits give low values 1.01 | S. cerevisiae deletion strains, locus YLR342W, strain FKS1 (second series), hits give low values 0.974 | S. cerevisiae deletion strains, locus YLR342W, strain FKS1, hits give low values 0.958 | S. cerevisiae deletion strains, locus YLR357W, strain rsc2, hits give low values 0.923 | S. cerevisiae deletion strains, locus YLR370C, strain arc18, hits give low values 0.969 | S. cerevisiae deletion strains, locus YLR371W, strain rom2, hits give low values 0.999 | S. cerevisiae deletion strains, locus YLR384C, strain iki3, hits give low values 0.972 | S. cerevisiae deletion strains, locus YLR418C, strain cdc73, hits give low values 1.04 | S. cerevisiae deletion strains, locus YML016C, strain PPZ1, hits give low values 0.989 | S. cerevisiae deletion strains, locus YML032C, strain rad52, hits give low values 1.03 | S. cerevisiae deletion strains, locus YML120C, strain ndi1, hits give low values 0.966 | S. cerevisiae deletion strains, locus YML124C, strain tub3, hits give low values 1.02 | S. cerevisiae deletion strains, locus YMR058W, strain fet3, hits give low values 0.97 | S. cerevisiae deletion strains, locus YMR078C, strain ctf18, hits give low values 1.02 | S. cerevisiae deletion strains, locus YMR125W, strain sto1, hits give low values 0.958 | S. cerevisiae deletion strains, locus YMR129W, hits give low values 0.973 | S. cerevisiae deletion strains, locus YMR205C, strain PFK2, hits give low values 0.944 | S. cerevisiae deletion strains, locus YMR223W, strain ubp8, hits give low values 1.01 | S. cerevisiae deletion strains, locus YMR231W, strain pep5, hits give low values 0.973 | S. cerevisiae deletion strains, locus YMR263W, strain SAP30, hits give low values 1.02 | S. cerevisiae deletion strains, locus YMR307W, strain GAS1, hits give low values 1.05 | S. cerevisiae deletion strains, locus YNL067W, strain RPL9B, hits give low values 0.999 | S. cerevisiae deletion strains, locus YNL071W, strain lat1, hits give low values 0.978 | S. cerevisiae deletion strains, locus YNL128W, strain TEP1, hits give low values 1.01 | S. cerevisiae deletion strains, locus YNL153C, strain GIM3, hits give low values 1 | S. cerevisiae deletion strains, locus YNL183C, strain NPR1, hits give low values 0.969 | S. cerevisiae deletion strains, locus YNL209W, strain ssb2, hits give low values 0.987 | S. cerevisiae deletion strains, locus YNL233W, strain BNI4, hits give low values 1.02 | S. cerevisiae deletion strains, locus YNL248C, strain rpa49, hits give low values 0.979 | S. cerevisiae deletion strains, locus YNL250W, strain rad50, hits give low values 1.01 | S. cerevisiae deletion strains, locus YNL271C, strain bni1, hits give low values 1.01 | S. cerevisiae deletion strains, locus YNL298W, strain CLA4, hits give low values 1 | S. cerevisiae deletion strains, locus YNL307C, strain MCK1, hits give low values 1.01 | S. cerevisiae deletion strains, locus YNL322C, strain KRE1 (second series), hits give low values 0.962 | S. cerevisiae deletion strains, locus YNL322C, strain KRE1, hits give low values 1.01 | S. cerevisiae deletion strains, locus YNR049C, strain mso1, hits give low values 0.953 | S. cerevisiae deletion strains, locus YNR052C, strain pop2, hits give low values 1.02 | S. cerevisiae deletion strains, locus YOL006C, strain TOP1, hits give low values 1.02 | S. cerevisiae deletion strains, locus YOL012C, strain htz1 0.96 | S. cerevisiae deletion strains, locus YOL147C, strain pex11, hits give low values 1.02 | S. cerevisiae deletion strains, locus YOR001W, strain rrp6, hits give low values 0.98 | S. cerevisiae deletion strains, locus YOR061W, strain CKA2, hits give low values 1 | S. cerevisiae deletion strains, locus YOR069W, strain VPS5, hits give low values 1.01 | S. cerevisiae deletion strains, locus YOR070C, strain gyp1, hits give low values 0.962 | S. cerevisiae deletion strains, locus YOR080W, strain dia2, hits give low values 0.963 | S. cerevisiae deletion strains, locus YOR083W, strain WHI5, hits give low values 0.969 | S. cerevisiae deletion strains, locus YOR106W, strain vam3, hits give low values 0.956 | S. cerevisiae deletion strains, locus YOR136W, strain idh2, hits give low values 1.03 | S. cerevisiae deletion strains, locus YOR144C, strain elg1, hits give low values 1.01 | S. cerevisiae deletion strains, locus YOR184W, strain ser1, hits give low values 1.03 | S. cerevisiae deletion strains, locus YOR231W, strain MKK1, hits give low values 1.03 | S. cerevisiae deletion strains, locus YOR265W, strain rbl2, hits give low values 0.962 | S. cerevisiae deletion strains, locus YOR270C, strain vph1, hits give low values 0.934 | S. cerevisiae deletion strains, locus YOR290C, strain snf2, hits give low values 0.95 | S. cerevisiae deletion strains, locus YOR316C, strain cot1, hits give low values 1.01 | S. cerevisiae deletion strains, locus YPL051W, strain arl3, hits give low values 0.963 | S. cerevisiae deletion strains, locus YPL055C, strain LGE1, hits give low values 1.04 | S. cerevisiae deletion strains, locus YPL078C, strain atp4, hits give low values 0.969 | S. cerevisiae deletion strains, locus YPL106C, strain sse1, hits give low values 0.986 | S. cerevisiae deletion strains, locus YPL240C, strain hsp82, hits give low values 0.966 | S. cerevisiae deletion strains, locus YPL241C, strain CIN2, hits give low values 1.01 | S. cerevisiae deletion strains, locus YPL256C, strain CLN2, hits give low values 1.04 | S. cerevisiae deletion strains, locus YPR119W, strain clb2, hits give low values 1.02 | S. cerevisiae deletion strains, locus YPR141C, strain kar3, hits give low values 1.02 | S. cerevisiae deletion strains, locus YPR163C, strain tif3, hits give low values 1.02 | S. cerevisiae deletion strains, locus YPR167C, strain met16, hits give low values 1.01 | S. cerevisiae deletion strains, strain wtn01, hits give low values 1.01 | S. cerevisiae strains, strain wild type, hits give low values 1.01
active: S. cerevisiae deletion strains, locus YLR262C, strain YPT6 (second series), hits give low values 0.856
